uPA surface inh: inhibitors of cell surface uPA generation; cell surface uPA generation assay, qHTS; Potency, µM (series often up to 38.3 µM), inactives show at the highest dose activity change, negative = inhibition, most hits filed as inhibitors; hit rate 0.31% among 330,000; active = well fitted inhibition curve with a large enough effect; inconclusive = small, poorly fitted or top-dose-only effect; inactive = no such curve, though single readings can be large or run the other way; tested in mouse RAW 264.7 cells; note: % is set by controls: 0 for no effect and ±100 for the full control effect; nearly all actives have a fitted effect of over 55% in size
FLuc modulator: counter-screen for miR-21 project: firefly luciferase inhibitors or activators | purified FLuc, Km substrates, luminescence inhibition | Potency, µM (highest dose often 57.5 µM), for the others: at the highest dose activity change, negative = inhibition, hits mostly inhibitors | hit rate 6.9% among 360,000;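 note: plate controls were vehicle for no effect and reference inhibitor for full effect; nearly all actives have a fitted effect of over 55% in size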
Target sequence (P08659 whole entry, looked up): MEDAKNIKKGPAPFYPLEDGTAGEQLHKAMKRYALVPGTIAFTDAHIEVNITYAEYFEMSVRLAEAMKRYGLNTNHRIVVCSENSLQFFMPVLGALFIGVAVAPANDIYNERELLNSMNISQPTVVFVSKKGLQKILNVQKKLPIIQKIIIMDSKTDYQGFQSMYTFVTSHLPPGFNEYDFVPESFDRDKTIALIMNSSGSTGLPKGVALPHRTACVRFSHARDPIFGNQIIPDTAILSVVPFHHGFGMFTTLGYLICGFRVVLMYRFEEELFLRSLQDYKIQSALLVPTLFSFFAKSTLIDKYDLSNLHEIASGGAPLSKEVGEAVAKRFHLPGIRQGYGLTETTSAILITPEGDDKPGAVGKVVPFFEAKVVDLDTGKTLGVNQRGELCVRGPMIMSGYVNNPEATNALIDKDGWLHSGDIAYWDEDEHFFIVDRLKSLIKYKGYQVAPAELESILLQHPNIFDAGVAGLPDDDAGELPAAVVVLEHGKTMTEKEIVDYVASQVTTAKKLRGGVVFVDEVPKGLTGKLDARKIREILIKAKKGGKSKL
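Biochemical qHTS of compounds, final roughly 60 µM downward over six points, against 10 nM purified firefly luciferase using Km concentrations of substrates (10 uM D-luciferin, 10 uM ATP) in Tris acetate pH 7.5 buffer; luminescence output.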
SMN2 splice enh: enhancers of SMN2 splice variant expression; Potency, µM (top dose mostly 46.1 µM), for inactives: at the highest dose activity change, positive = activation, usual class: activators; HEK293 SMN2-luciferase splicing reporter, luminescence, 30-36 h; AID 1458; hit rate 2.8% among 210,000; note: % of control where 0% means no effect; nearly all actives have a fitted effect of over 55% in size
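HEK293 cells carry an SMN2 […]–luciferase reporter in which exon 7 inclusion puts luciferase in frame. Cells were plated 10-12 h before compound addition, then incubated 30-36 h at 37C. ONE-Glo luminescence was read; sodium butyrate at 4.5 mM final served as control.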
ELG1 genotox: genotoxicity induction in ELG1-luciferase HEK293T cells; HEK293T ELG1-luciferase reporter, luminescence, 16 h; Potency, µM (doses to about 46 µM), for inactives: at the highest dose activity change, positive = activation, usual class: activators; hit rate 1.3% among 330,000; AID 504466; note: % of control where 0% means no effect; nearly all actives have a fitted effect of over 60% in size
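16 hr compound incubation (37 °C, 5% CO2) of HEK293T cells carrying luciferase-tagged ELG1; luciferase then measured by ONE-Glo luminescence after 30 min at RT.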
Rab9 promoter act: Rab9 promoter activation; Huh7 Rab9 promoter-luciferase reporter, luminescence, 24 h; Potency, µM (titrated, usually from 9.22 µM), without a hit: at the top dose activation, negative = inhibition, usual class: activators; hit rate 2.8% among 320,000; AID 485297; note: % of control where 0% means no effect; nearly all actives have a fitted effect of over 60% in size
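Steps: seed 1500 Huh7 Rab9-luc cells per well, rest 2 h at 37 °C; add compound in DMSO; incubate 24 h; add luciferase reagent, 10 min ambient; read luminescence.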
NPC1 prom act: NPC1 promoter activation | Huh7 NPC1 promoter luciferase reporter, 24 h | Potency, µM (series often up to 9.22 µM), for inactives: top-dose activation, usual class: activators | hit rate 2.4% among 320,000; note: % of control where 0% means no effect; nearly all actives have a fitted effect of over 60% in size
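Stable NPC1-promoter luciferase Huh7 line; cpd (DMSO) 24 h, 37 °C, 5% CO2; Amplite luciferase reagent 10 min RT; luminescence readout. qHTS format.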
* hit, by the source's call; ? = inconclusive; · = not tested or not shown; [ ] = another dose, or the depositor's remark. A selection: hits, their analogues and other compounds. The true share with any hit is near 7.3%. Unless noted, calls come from the whole dose curve; as a rule, active = well fitted curve in the direction sought with a large enough effect; inconclusive = small, poorly fitted or top-dose-only effect, or another doubt; inactive = no such curve, though single readings can be large; an effect the other way counts as inactive or inconclusive. Potency is the fitted concentration of half-maximal effect.

SMILES	uPA surface inh	FLuc modulator	SMN2 splice enh	ELG1 genotox	Rab9 promoter act	NPC1 prom act
Cc1cccc(OCC(=O)NCC2(N3CCN(C)CC3)CCCCC2)c1	·	-4.7%	·	·	·	·
CCOc1cccc(C(=O)Nc2nnc(-c3ccco3)s2)c1	0.8%	4.78µM*	2.82µM*	?	3.98µM*	?
Cc1ccc(NC(=O)Nc2cc(C)on2)cc1	-0.4%	15.1µM*	?	-6.5%	?	?
CN(Cc1ccccc1)C(=O)c1cc(-c2ccc(Br)cc2)on1	·	15.1µM*	?	8.3%	?	9.0%
O=C1CCc2cc(NS(=O)(=O)c3ccccc3)cc3c2N1CCC3	-0.9%	2.8%	·	0.0%	-0.5%	-0.3%
COc1ccc(C(=O)CNc2ccc3ccccc3c2)cc1	-1.5%	?	13.0%	?	17.5%	21.2%
CCn1cnc2cc(NCc3ccc(Br)cc3)ccc21	-2.4%	13.5µM*	·	?	0.708µM*	3.55µM*
CC(=O)N1CCC2(CCCN(C(=O)Nc3cccc(C#N)c3)C2)CC1	·	·	7.3%	·	·	·
Cc1nc2cc(OCc3cc(C(=O)NC(C)c4cnn(C)c4)no3)ccc2s1 (stereo not drawn)	-1.2%	16.9µM*	·	-4.3%	26.8%	12.5%
O=C(c1ccncc1)N1CCC2(CCN(Cc3nccs3)CC2)CC1	·	·	-7.8%	·	·	·
O=C(Cn1c(=O)oc2cc(S(=O)(=O)N3CCCCCC3)ccc21)Nc1ccc(F)cc1F	·	?	-3.8%	·	·	·
Cc1nn(-c2ccccc2)c(Cl)c1/C=N/NC(=O)CNc1n[nH]c(=O)[nH]c1=O	·	?	-9.2%	2.2%	-0.8%	0.8%
CN(C)C=Nc1ccc(Cl)c(Cl)c1	4.0%	-13.1%	·	1.9%	-4.9%	-2.2%
Cc1cc(/C=N\NC(=O)COc2cccc3cccnc23)c(C)n1-c1ccc(Br)cc1	-2.6%	4.78µM*	-45.5%	-1.7%	-0.3%	-3.8%
CCn1cc(C(=O)N2CCN(c3ccccc3F)CC2)c(=O)c2cc(S(=O)(=O)N(C)C)ccc21	·	-0.2%	·	·	·	·
COc1ccc(N2CCN(C(=O)CSc3ncccc3-c3nc4ccccc4[nH]3)CC2)cc1	·	10.7µM*	-30.7%	2.8%	-2.1%	8.0%
CCOc1ccc(N=C(C)c2ccccc2O)cc1	-4.5%	21.3µM*	3.1%	-0.3%	3.4%	0.7%
COc1ccc(N2C(=O)c3ccccc3NC23CCCCC3)cc1	?	10.7µM*	12.6µM*	?	2.51µM*	2.82µM*
COc1cc(SC)ccc1C(=O)Nc1ccc(S(=O)(=O)Nc2nccc(C)n2)cc1	·	-3.7%	·	·	·	·
Nc1nnnn1/N=C/c1ccc(Br)cc1	-0.8%	-0.4%	·	?	-0.4%	3.1%
COc1ccc(Nc2nnc(SCC(=O)Nc3ccc4[nH]c(=O)[nH]c4c3)s2)cc1	?	2.39µM*	·	6.4%	11.1%	3.2%
Cc1ccc(-c2nnc(Nc3ccc(Cl)c(Cl)c3)c3ccccc23)cc1S(=O)(=O)N(C)C	·	-2.2%	-3.3%	·	·	·
COc1ccc(NCc2cc3cc4c(cc3n(CC(=O)Nc3ccc(F)cc3F)c2=O)OCO4)cc1	·	-2.9%	·	·	·	·
COc1ccc(NC(=O)CN(C)C(=O)CNC(=O)c2ccc3ccccc3c2)cc1	-21.1%	23.9µM*	·	14.1%	?	25.9%
CSCCC=O	·	·	4.2%	·	·	·
SMILES	uPA surface inh	FLuc modulator	SMN2 splice enh	ELG1 genotox	Rab9 promoter act	NPC1 prom act
CN(Cc1nc(C(c2ccccc2)c2ccccc2)no1)CC1COCCO1 (stereo not drawn)	0.1%	15.1µM*	·	?	?	?
O=C(Nc1ccc2c(c1)C(=O)NC2=O)c1ccccc1	-7.9%	-1.7%	·	1.1%	2.6%	0.3%
O=C(Nc1ccccc1Cl)c1cc2ccccc2o/c1=N\O	-5.5%	2.13µM*	·	16.4µM*	2.51µM*	3.16µM*
COc1cc(-c2nc3sc(C)c(C)c3c(=O)o2)cc(OC)c1OC	15.9%	-0.2%	·	-2.8%	-1.8%	4.3%
COc1cc2nc(SCc3cccc(Cl)c3)n3nc(CCn4nc(C)cc4C)nc3c2cc1OC	·	-0.7%	2.7%	·	·	·
CCN1CCN(C(=O)Cn2ncc3c4ccccc4n(Cc4ccccc4F)c3c2=O)CC1	·	-1.3%	-13.5%	·	·	·
CCCN1CCC(=O)N([C@H](CSc2ccc(Br)cc2)c2ccccc2)CC1	8.2%	16.9µM*	·	11.7%	?	22.2%
Cn1cccc1C(=O)OCC(=O)c1cc2ccccc2o1	6.0%	12µM*	5.3%	21.5%	11.1%	15.9%
C/C(=N\NC(=O)c1c[nH]c2ccccc12)c1ccc2c(c1)OCO2	-12.4%	26.9µM*	16.7%	8.4%	27.6%	3.4%
NC(=O)c1nc(-c2cccs2)nc2c1[nH]c(=O)n2-c1ccc(F)cc1	18.1%	-0.1%	-4.3%	?	-7.8%	-3.8%
CC(C)CCOc1ccc(Cn2c(=O)sc3ccccc32)cc1	·	-4.4%	-23.2%	·	·	·
COc1ccccc1NC(=O)c1csc2c1CCCC2	·	19µM*	-17.6%	-0.3%	-0.8%	-0.5%
COc1ccc(-c2cc(=O)c3c(O)cc(O)cc3o2)cc1	?	1.9µM*	?	?	3.16µM*	?
NCOC(=O)Cc1ccc(Br)cc1	·	·	-7.9%[9.22 µM]	·	·	·
Cc1noc(C)c1COc1cccc(C(=O)Nc2ccc(OCc3ccccc3)cc2)c1	-2.8%	8.49µM*	-8.4%	-9.5%	-1.1%	-0.2%
O=C(Nc1ccc(Cl)cc1C(F)(F)F)c1ccccc1Cl	-5.6%	?	4.6%	-0.6%	17.8%	6.1%
CC(C)(C)NC(=O)c1ccccc1-c1nc(-c2ccccc2Cl)no1	9.6%	12µM*	-8.4%	6.4%	-3.8%	-1.9%
O=C(NCC1CCCO1)c1coc2nc3ccccc3nc12 (stereo not drawn)	2.8%	10.7µM*	5.4%	-0.8%	8.6%	3.3%
Cc1cc(C)cc(NC(=O)CN2C(=O)CCc3cc(S(=O)(=O)N4CCCCC4)ccc32)c1	·	-6.5%	·	·	·	·
CCCc1ccc(OCc2ccc(C(=O)OC)o2)c(OC)c1	·	15.1µM*	?	10.3µM*	1.78µM*	1.41µM*
Cc1ccc(-c2nc3cc(NC(=O)c4cc5ccccc5o4)ccc3o2)cc1Cl	·	5.9%	-4.1%	·	·	·
Cc1cc(NCCN2CCOCC2)n2nc(C)c(-c3ccccc3)c2n1	9.0%	-8.0%	9.6%	3.1%	-0.2%	1.0%
Cc1cc(C)c(C#N)c(SCc2nnc(-c3ccccc3)o2)n1	-6.7%	3.01µM*	-38.6%[1.84 µM]	?	-4.6%	-2.4%
CC(C)(C)c1ccc(-c2ncccc2O)cc1	-4.0%	13.5µM*	·	9.8%	18.0%	21.7%
CSc1ccccc1OCc1cc(C(=O)N2CCN(C3CCCC3)C(=O)C2)no1	-0.4%	16.9µM*	·	?	?	?
